# In publication PMC11006913:
# Changes are numbered by the printed parent chain.
# Legend:
# Experiment in all cases: PBM; 200 nM protein, PBS
# Conditions in all cases: dsDNA, one strand shown
# SIX6 [1] = biological target: T1, SIX6 (Homo sapiens, UniProt O95475 114-200, L167I)
# T1 sequence: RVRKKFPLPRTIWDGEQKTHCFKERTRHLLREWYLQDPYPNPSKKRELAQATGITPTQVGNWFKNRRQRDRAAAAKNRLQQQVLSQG
# SIX6 [2] = biological target: T2, SIX6 (Homo sapiens, UniProt O95475 114-200, L143M)
# T2 sequence: T1 sequence with L30M, I54L
# SIX6 [3] = biological target: T3, SIX6 (Homo sapiens, UniProt O95475 114-200, T139Q)
# T3 sequence: T1 sequence with T26Q, I54L
# HOXA4 [4] = biological target: HOXA4 (Homo sapiens, UniProt Q00056 201-287, W262R)
# Sequence of HOXA4 (Homo sapiens, UniProt Q00056 201-287, W262R) (Q00056 201-287 W262R): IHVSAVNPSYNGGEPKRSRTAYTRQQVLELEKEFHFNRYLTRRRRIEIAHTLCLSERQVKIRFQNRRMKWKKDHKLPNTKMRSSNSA
# HOXC9 [5] = biological target: HOXC9 (Homo sapiens, UniProt P31274 178-260, K195R)
# Sequence of HOXC9 (Homo sapiens, UniProt P31274 178-260, K195R) (P31274 178-260 K195R): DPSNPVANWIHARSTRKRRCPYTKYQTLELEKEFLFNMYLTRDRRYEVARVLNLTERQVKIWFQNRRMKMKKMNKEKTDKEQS
# ALX4 [6] = biological target: ALX4 (Homo sapiens, UniProt Q9H161 200-286)
# Sequence of ALX4 (Homo sapiens, UniProt Q9H161 200-286) (Q9H161 200-286): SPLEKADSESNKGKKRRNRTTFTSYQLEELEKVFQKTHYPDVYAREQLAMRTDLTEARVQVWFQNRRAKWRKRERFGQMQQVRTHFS
# ALX4 [7] = biological target: ALX4 (Homo sapiens, UniProt Q9H161 200-286, Q225E)
# Sequence of ALX4 (Homo sapiens, UniProt Q9H161 200-286, Q225E) (Q9H161 200-286 Q225E): as the sequence (Q9H161 200-286) above, with Q26E counted along it
# HOXA4 [8] = biological target: HOXA4 (Homo sapiens, UniProt Q00056 201-287, R217L)
# Sequence of HOXA4 (Homo sapiens, UniProt Q00056 201-287, R217L) (Q00056 201-287 R217L): as the sequence (Q00056 201-287 W262R) above, with R17L, R62W counted along it
# HOXC9 [9] = biological target: HOXC9 (Homo sapiens, UniProt P31274 178-260)
# Sequence of HOXC9 (Homo sapiens, UniProt P31274 178-260) (P31274 178-260): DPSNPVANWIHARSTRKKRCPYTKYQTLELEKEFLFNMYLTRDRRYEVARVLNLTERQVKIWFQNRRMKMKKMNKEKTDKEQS
# HOXC9 [10] = biological target: HOXC9 (Homo sapiens, UniProt P31274 178-260, R193K)
# Sequence of HOXC9 (Homo sapiens, UniProt P31274 178-260, R193K) (P31274 178-260 R193K): as the sequence (P31274 178-260) above, with R16K counted along it
# HOXA4 [11] = biological target: HOXA4 (Homo sapiens, UniProt Q00056 201-287)
# Sequence of HOXA4 (Homo sapiens, UniProt Q00056 201-287) (Q00056 201-287): as the sequence (Q00056 201-287 W262R) above, with R62W counted along it
# HOXC9 [12] = biological target: HOXC9 (Homo sapiens, UniProt P31274 178-260, R222W)
# Sequence of HOXC9 (Homo sapiens, UniProt P31274 178-260, R222W) (P31274 178-260 R222W): as the sequence (P31274 178-260) above, with R45W counted along it
# HOXA4 [13] = biological target: HOXA4 (Homo sapiens, UniProt Q00056 201-287, W262F)
# Sequence of HOXA4 (Homo sapiens, UniProt Q00056 201-287, W262F) (Q00056 201-287 W262F): as the sequence (Q00056 201-287 W262R) above, with R62F counted along it
# HOXD13 [14] = biological target: HOXD13 (Homo sapiens, UniProt P35453 263-343, T313R)
# Sequence of HOXD13 (Homo sapiens, UniProt P35453 263-343, T313R) (P35453 263-343 T313R): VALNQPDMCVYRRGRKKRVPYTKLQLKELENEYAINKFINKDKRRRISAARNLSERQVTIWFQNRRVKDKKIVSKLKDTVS
# HOXD13 [15] = biological target: HOXD13 (Homo sapiens, UniProt P35453 263-343)
# Sequence of HOXD13 (Homo sapiens, UniProt P35453 263-343) (P35453 263-343): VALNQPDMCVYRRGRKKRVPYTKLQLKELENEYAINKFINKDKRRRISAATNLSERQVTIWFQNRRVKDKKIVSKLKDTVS
# HOXD13 [16] = biological target: HOXD13 (Homo sapiens, UniProt P35453 263-343, T313A)
# Sequence of HOXD13 (Homo sapiens, UniProt P35453 263-343, T313A) (P35453 263-343 T313A): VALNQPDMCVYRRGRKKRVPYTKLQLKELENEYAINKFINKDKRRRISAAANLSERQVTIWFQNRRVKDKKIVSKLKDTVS
# ALX1 [17] = biological target: ALX1 (Homo sapiens, UniProt Q15699 118-204, L144V)
# Sequence of ALX1 (Homo sapiens, UniProt Q15699 118-204, L144V) (Q15699 118-204 L144V): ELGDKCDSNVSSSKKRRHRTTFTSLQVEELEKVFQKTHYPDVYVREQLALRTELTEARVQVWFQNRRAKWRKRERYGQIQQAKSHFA
# ALX1 [18] = biological target: ALX1 (Homo sapiens, UniProt Q15699 118-204, L144R)
# Sequence of ALX1 (Homo sapiens, UniProt Q15699 118-204, L144R) (Q15699 118-204 L144R): as the sequence (Q15699 118-204 L144V) above, with V27R counted along it
# PROP1 [19] = biological target: PROP1 (Homo sapiens, UniProt O75360 56-141)
# Sequence of PROP1 (Homo sapiens, UniProt O75360 56-141) (O75360 56-141): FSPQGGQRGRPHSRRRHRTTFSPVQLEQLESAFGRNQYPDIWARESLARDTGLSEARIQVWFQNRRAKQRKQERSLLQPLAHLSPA
# PROP1 [20] = biological target: PROP1 (Homo sapiens, UniProt O75360 56-141, R99H)
# Sequence of PROP1 (Homo sapiens, UniProt O75360 56-141, R99H) (O75360 56-141 R99H): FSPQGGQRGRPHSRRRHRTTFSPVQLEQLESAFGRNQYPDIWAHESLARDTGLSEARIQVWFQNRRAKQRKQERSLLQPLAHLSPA
# PROP1 [21] = biological target: PROP1 (Homo sapiens, UniProt O75360 56-141, F88S)
# Sequence of PROP1 (Homo sapiens, UniProt O75360 56-141, F88S) (O75360 56-141 F88S): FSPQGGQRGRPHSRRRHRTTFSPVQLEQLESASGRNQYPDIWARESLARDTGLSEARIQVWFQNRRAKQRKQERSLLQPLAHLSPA
# ALX1 [22] = biological target: ALX1 (Homo sapiens, UniProt Q15699 118-204)
# Sequence of ALX1 (Homo sapiens, UniProt Q15699 118-204) (Q15699 118-204): as the sequence (Q15699 118-204 L144V) above, with V27L counted along it
sequence,measurement,setting,value
GGATCACA,binding signal,SIX6 [1],"11.1 upbm affinity estimate (log intensity, higher = more binding, comparable within an allelic series)"
same,binding signal,SIX6 [2],"10.9 upbm affinity estimate (log intensity, higher = more binding, comparable within an allelic series)"
same,binding signal,SIX6 [3],"11.2 upbm affinity estimate (log intensity, higher = more binding, comparable within an allelic series)"
GCCTCCCA,binding signal,HOXA4 [4],"9.78 upbm affinity estimate (log intensity, higher = more binding, comparable within an allelic series)"
same,binding signal,HOXC9 [5],"9.58 upbm affinity estimate (log intensity, higher = more binding, comparable within an allelic series)"
same,binding signal,ALX4 [6],"8.34 upbm affinity estimate (log intensity, higher = more binding, comparable within an allelic series)"
same,binding signal,ALX4 [7],"8.34 upbm affinity estimate (log intensity, higher = more binding, comparable within an allelic series)"
same,binding signal,HOXA4 [8],"9.83 upbm affinity estimate (log intensity, higher = more binding, comparable within an allelic series)"
same,binding signal,HOXC9 [9],"9.69 upbm affinity estimate (log intensity, higher = more binding, comparable within an allelic series)"
same,binding signal,HOXC9 [10],"9.59 upbm affinity estimate (log intensity, higher = more binding, comparable within an allelic series)"
same,binding signal,HOXA4 [11],"9.75 upbm affinity estimate (log intensity, higher = more binding, comparable within an allelic series)"
same,binding signal,HOXC9 [12],"9.65 upbm affinity estimate (log intensity, higher = more binding, comparable within an allelic series)"
same,binding signal,HOXA4 [13],"9.77 upbm affinity estimate (log intensity, higher = more binding, comparable within an allelic series)"
GCGGACCC,binding signal,HOXA4 [4],"9.75 upbm affinity estimate (log intensity, higher = more binding, comparable within an allelic series)"
same,binding signal,ALX4 [6],"8.35 upbm affinity estimate (log intensity, higher = more binding, comparable within an allelic series)"
same,binding signal,ALX4 [7],"8.27 upbm affinity estimate (log intensity, higher = more binding, comparable within an allelic series)"
same,binding signal,HOXA4 [8],"9.74 upbm affinity estimate (log intensity, higher = more binding, comparable within an allelic series)"
same,binding signal,HOXA4 [11],"9.79 upbm affinity estimate (log intensity, higher = more binding, comparable within an allelic series)"
same,binding signal,HOXA4 [13],"9.89 upbm affinity estimate (log intensity, higher = more binding, comparable within an allelic series)"
CCCGACGC,binding signal,HOXA4 [4],"9.83 upbm affinity estimate (log intensity, higher = more binding, comparable within an allelic series)"
same,binding signal,HOXC9 [5],"9.46 upbm affinity estimate (log intensity, higher = more binding, comparable within an allelic series)"
same,binding signal,HOXA4 [8],"9.86 upbm affinity estimate (log intensity, higher = more binding, comparable within an allelic series)"
same,binding signal,HOXC9 [9],"9.54 upbm affinity estimate (log intensity, higher = more binding, comparable within an allelic series)"
same,binding signal,HOXD13 [14],"9.45 upbm affinity estimate (log intensity, higher = more binding, comparable within an allelic series)"
same,binding signal,HOXC9 [10],"9.42 upbm affinity estimate (log intensity, higher = more binding, comparable within an allelic series)"
same,binding signal,HOXD13 [15],"9.26 upbm affinity estimate (log intensity, higher = more binding, comparable within an allelic series)"
same,binding signal,HOXA4 [11],"9.73 upbm affinity estimate (log intensity, higher = more binding, comparable within an allelic series)"
same,binding signal,HOXD13 [16],"9.49 upbm affinity estimate (log intensity, higher = more binding, comparable within an allelic series)"
same,binding signal,HOXC9 [12],"9.75 upbm affinity estimate (log intensity, higher = more binding, comparable within an allelic series)"
same,binding signal,HOXA4 [13],"9.96 upbm affinity estimate (log intensity, higher = more binding, comparable within an allelic series)"
CCGAGAGG,binding signal,HOXA4 [4],"9.76 upbm affinity estimate (log intensity, higher = more binding, comparable within an allelic series)"
same,binding signal,HOXC9 [5],"9.41 upbm affinity estimate (log intensity, higher = more binding, comparable within an allelic series)"
same,binding signal,HOXA4 [8],"9.77 upbm affinity estimate (log intensity, higher = more binding, comparable within an allelic series)"
same,binding signal,HOXC9 [9],"9.42 upbm affinity estimate (log intensity, higher = more binding, comparable within an allelic series)"
same,binding signal,ALX1 [17],"6.38 upbm affinity estimate (log intensity, higher = more binding, comparable within an allelic series)"
same,binding signal,HOXC9 [10],"9.45 upbm affinity estimate (log intensity, higher = more binding, comparable within an allelic series)"
same,binding signal,ALX1 [18],"6.33 upbm affinity estimate (log intensity, higher = more binding, comparable within an allelic series)"
same,binding signal,HOXA4 [11],"9.59 upbm affinity estimate (log intensity, higher = more binding, comparable within an allelic series)"
same,binding signal,PROP1 [19],"6.47 upbm affinity estimate (log intensity, higher = more binding, comparable within an allelic series)"
same,binding signal,PROP1 [20],"6.52 upbm affinity estimate (log intensity, higher = more binding, comparable within an allelic series)"
same,binding signal,HOXC9 [12],"9.58 upbm affinity estimate (log intensity, higher = more binding, comparable within an allelic series)"
same,binding signal,PROP1 [21],"6.64 upbm affinity estimate (log intensity, higher = more binding, comparable within an allelic series)"
same,binding signal,ALX1 [22],"6.34 upbm affinity estimate (log intensity, higher = more binding, comparable within an allelic series)"
same,binding signal,HOXA4 [13],"9.74 upbm affinity estimate (log intensity, higher = more binding, comparable within an allelic series)"
